We go through nine molecules from PubChem BioAssay (EPA / NIEHS).

Experiment [1] is described as follows: ATG_TAL_CIS: Attagene CIS-FACTORIAL HepG2 Assay for human TAL Basal Promoter (AID 2282966).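 Also: background control endpoint measuring basal TAL promoter reporter mRNA not a specific factor.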 The note with it: HepG2 Attagene cis-factorial TAL promoter reporter; actives raise or lower the signal. The method, boiled down: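 HepG2 cells were transiently transfected with promoter-driven multiplexed reporter units and dosed for 24 h. Reporter mRNA was measured by RT-PCR with capillary electrophoresis fluorescence; bidirectional fits used DMSO as baseline, serving as a background control.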

Experiment [2] in a line: ATG_TGFb_CIS: Attagene CIS-FACTORIAL HepG2 Assay for human Transforming Growth Factor (TGF) (AID 2282967). The note with it: HepG2 Attagene CIS TGFb reporter, mRNA transcription; actives raise or lower the signal. In outline: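 Transcript-level reporter readout: HepG2 transfectants, 24 h exposure, RNA to cDNA, reporter-specific PCR, fluorescent primer extension, capillary sizing against ROX standards. Gain- or loss-of-signal relative to DMSO.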

A short description of experiment [3]: ATG_VDRE_CIS: Attagene CIS-FACTORIAL HepG2 Assay for human Vitamin D Receptor Element (VDRE) (AID 2282968). The following applies: HepG2 VDRE cis-reporter transcription, actives raise or lower the signal. In outline:
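Cell-based multiplexed reporter format in human liver HepG2 cells, 24 h post-dose. Fluorescence from capillary electrophoresis of reporter cDNA gives the signal, with DMSO as negative control and baseline.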

For experiment [4], the target named is Steroid hormone receptor ERR1 (Homo sapiens) (UniProt P11474). Kind of experiment: ATG_ERRa_TRANS: Attagene TRANS-FACTORIAL HepG2 Assay for human Estrogen-Related Receptor alpha (ERRa) (AID 2282971; active = hit-call score of the fitted dose curve at least 0.9, where 1 is the maximum). The note with it: HepG2 Attagene TRANS reporter, ERRa transactivation. In outline: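 HepG2 cells transiently transfected with multiplexed GAL4-UAS reporter units reading chimeric ERRa-Gal4 activity; 24 h compound exposure. Reporter mRNA measured by RT-PCR, 6-FAM labelling, HpaI digest and capillary electrophoresis; gain of signal fitted versus DMSO baseline.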

The target in experiment [5] is X-box-binding protein 1 (Homo sapiens) (UniProt P17861). Put plainly: ATG_Xbp1_CIS: Attagene CIS-FACTORIAL HepG2 Assay for human X-box Binding Protein 1 (XBP1) (AID 2282972). The note with it: HepG2 XBP1 cis-element reporter, Attagene multiplex; actives raise or lower the signal. In outline:
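Fluorescence-labelled cDNA fragments from reporter transcripts, separated by capillary electrophoresis, give the signal. Source: HepG2 cells transfected with promoter-driven reporter units, harvested 24 h post-dose. DMSO served as reference for bidirectional curve fitting.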

Experiment [6] has as its target Glucocorticoid receptor (Homo sapiens) (UniProt P04150). Put plainly: ATG_GR_TRANS: Attagene TRANS-FACTORIAL HepG2 Assay for human Glucocorticoid Receptor (GR) (AID 2282978; active = hit-call score of the fitted dose curve at least 0.9, where 1 is the maximum;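 also: activators score as hits since higher reporter transcript over DMSO is fitted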). The following applies: HepG2 Attagene TRANS GR reporter, mRNA transcription. In outline:
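Transient MRTU transfection of HepG2 (GAL4-UAS reporters, exogenous NR-GAL4 chimeras), 24 h dosing. Readout: reporter transcript via RT-PCR + capillary electrophoresis fluorescence. Positive direction vs DMSO baseline.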

Experiment [7] addresses Oxysterols receptor LXR-alpha (Homo sapiens) (UniProt Q13133). Kind of experiment: ATG_LXRa_TRANS: Attagene TRANS-FACTORIAL HepG2 Assay for human Liver X Receptor alpha (LXRa) (AID 2282980; active = hit-call score of the fitted dose curve at least 0.9, where 1 is the maximum). The following applies: HepG2 Attagene TRANS reporter, LXRa transactivation. In outline: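 HepG2 cells were transiently transfected with multiplexed reporter units driven by chimeric LXRa–GAL4 fusion proteins, then dosed for 24 h. Reporter mRNA was quantified by RT-PCR, fluorescent labelling and capillary electrophoresis; gain of signal fitted against DMSO baseline.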

Experiment [8] in a line: ATG_M_06_TRANS: Attagene TRANS-FACTORIAL HepG2 Assay for M06 Transcription Factor (Internal Marker) (AID 2282983; active = hit-call score of the fitted dose curve at least 0.9, where 1 is the maximum). The following applies: HepG2 Attagene TRANS M06 internal marker reporter. The method, boiled down:
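HepG2 cells transiently transfected with multiplexed GAL4-UAS reporter transcription units; after 24 h compound exposure, reporter mRNA measured by RT-PCR, FAM-labelled primer extension, HpaI digestion and capillary electrophoresis. Gain-of-signal fitted versus DMSO baseline; background control readout.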

Experiment [9] in a line: ATG_M_32_TRANS: Attagene TRANS-FACTORIAL HepG2 Assay for M32 Transcription Factor (Internal Marker) (AID 2282984; active = hit-call score of the fitted dose curve at least 0.9, where 1 is the maximum). The following applies: HepG2 Attagene TRANS M32 internal marker reporter. The method, boiled down: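 Capillary electrophoresis of 6-FAM-labelled reporter fragments gives the signal; data fitted for gain over DMSO negative control. Source: HepG2 cells bearing transient multiple reporter transcription units, 24 h exposure.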

Experiment [10] has as its target Transcriptional activator Myb (Homo sapiens) (UniProt P10242). Kind of experiment: ATG_Myb_CIS: Attagene CIS-FACTORIAL HepG2 Assay for human Myeloblastosis (Myb) Proto-Oncogene Transcription Factor (AID 2282986). The note with it: HepG2 Attagene CIS-FACTORIAL Myb reporter transcription; actives raise or lower the signal. The method, boiled down: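 HepG2, transient MRTU transfection (cis-element promoters, endogenous TF activity), 24 h compound exposure. Readout: reporter mRNA via RT-PCR, 6-FAM labeling, HpaI digest, capillary electrophoresis. Gain/loss fit vs DMSO.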

In experiment [11] the target is Nuclear respiratory factor 1 (Homo sapiens) (UniProt Q16656). Put plainly: ATG_NRF1_CIS: Attagene CIS-FACTORIAL HepG2 Assay for human Nuclear Respiratory Factor 1 (NRF1) Orphan Gene (AID 2282987). The following applies: HepG2 NRF1 cis-element reporter, Attagene multiplex; actives raise or lower the signal. The method, boiled down:
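Endogenous NRF1-driven reporter transcription measured in transiently transfected human HepG2 liver cells. Readout: reporter mRNA by RT-PCR and capillary electrophoresis with fluorescence detection, 24 h post-dosing. Gain or loss of signal fitted relative to DMSO baseline.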

Experiment [12] is described as follows: ATG_NFI_CIS: Attagene CIS-FACTORIAL HepG2 Assay for human Nuclear Factor I (NFI) (AID 2282989). The following applies: HepG2 cis-regulatory reporter, NFI response element transcription; actives raise or lower the signal. The method, boiled down: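 After transient transfection of HepG2 with cis-promoter reporter constructs and 24 h dosing, RNA is reverse-transcribed, amplified, 6-FAM end-labelled and HpaI-digested before capillary analysis. Bidirectional curve fitting against DMSO.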

Experiment [13] can be described thus: ATG_M_19_TRANS: Attagene TRANS-FACTORIAL HepG2 Assay for M19 Transcription Factor (Internal Marker) (AID 2282974; active = hit-call score of the fitted dose curve at least 0.9, where 1 is the maximum). The note with it: HepG2 Attagene TRANS-FACTORIAL M19 internal marker reporter. The method, boiled down:
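24 h chemical exposure of transiently transfected HepG2 (MRTU library). RNA → oligo(dT) RT → PCR → 6-FAM labelling → HpaI cut → CE fluorescence. Positive-direction fit vs DMSO baseline; background internal-marker readout.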

Experiment [14] is described as follows: ATG_GAL4_TRANS: Attagene TRANS-FACTORIAL HepG2 Assay for GAL4 (Internal Marker) (AID 2282976; active = hit-call score of the fitted dose curve at least 0.9, where 1 is the maximum). The note with it: HepG2 Attagene TRANS GAL4 internal marker reporter. The method, boiled down: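 HepG2 cells transiently transfected with multiplexed GAL4-UAS reporter constructs were dosed for 24 h. Reporter mRNA was measured by RT-PCR, 6-FAM primer extension, HpaI digestion and capillary electrophoresis, and gain of signal was fitted relative to DMSO.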

Experiment [15] deals with Oxysterols receptor LXR-beta (Homo sapiens) (UniProt P55055). Put plainly: ATG_LXRb_TRANS: Attagene TRANS-FACTORIAL HepG2 Assay for human Liver X Receptor beta (LXRb) (AID 2282981; active = hit-call score of the fitted dose curve at least 0.9, where 1 is the maximum). The note with it: HepG2 Attagene TRANS GAL4-LXRb reporter, mRNA. The method, boiled down:
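Gain-of-signal mRNA reporter endpoint, DMSO as negative control. Transiently transfected HepG2 cells carrying the NR-Gal4 chimera and GAL4-UAS reporter units were treated 24 h; transcripts quantified by RT-PCR and capillary electrophoresis fluorescence.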

The target of experiment [16] is Myc proto-oncogene protein (Homo sapiens) (UniProt P01106). Put plainly: ATG_Myc_CIS: Attagene CIS-FACTORIAL HepG2 Assay for human Myelocytomatosis (Myc) Proto-Oncogene Transcription Factor (AID 2282990). The following applies: HepG2, Attagene cis-reporter transcription factor activity; actives raise or lower the signal. The method, boiled down: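 Fluorescence intensity of reporter-specific cDNA fragments, separated by capillary electrophoresis, gives the signal. Transfected HepG2 cells carrying cis-promoter reporter constructs are incubated with compound for 24 h; DMSO serves as baseline.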

Experiment [17] deals with Estrogen-related receptor gamma (Homo sapiens) (UniProt P62508). Put plainly: ATG_ERRg_TRANS: Attagene TRANS-FACTORIAL HepG2 Assay for human Estrogen-Related Receptor gamma (ERRg) (AID 2282977; active = hit-call score of the fitted dose curve at least 0.9, where 1 is the maximum;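 also: hits increase reporter signal over DMSO so potencies reflect activators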). The note with it: HepG2 Attagene TRANS reporter, ERRg transactivation. In outline: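 Transient HepG2 transfectants, 24 h compound exposure, GAL4-UAS reporter mRNA by RT-PCR/6-FAM labelling/capillary electrophoresis; positive direction vs DMSO.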

In experiment [18] the target is Bile acid receptor (Homo sapiens) (UniProt Q96RI1). Put plainly: ATG_FXR_TRANS: Attagene TRANS-FACTORIAL HepG2 Assay for Farnesoid X Receptor (FXR) (AID 2282979; active = hit-call score of the fitted dose curve at least 0.9, where 1 is the maximum;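 also: hits raise reporter mRNA above DMSO so AC50 marks FXR activation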). The note with it: HepG2 Attagene TRANS FXR-GAL4 reporter transcription. The method, boiled down: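 HepG2 cells transiently transfected with reporter constructs in which a chimeric FXR-GAL4 protein drives a GAL4-UAS reporter; 24 h compound exposure. Reporter mRNA measured by RT-PCR, FAM labelling, HpaI digestion and capillary electrophoresis; gain-of-signal versus DMSO.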

Experiment [19] has as its target Nuclear receptor subfamily 4 group A member 2 (Homo sapiens) (UniProt P43354). Kind of experiment: ATG_NURR1_TRANS: Attagene TRANS-FACTORIAL HepG2 Assay for human Nuclear Receptor Related Protein 1 (NURR1) (AID 2282985; active = hit-call score of the fitted dose curve at least 0.9, where 1 is the maximum). The following applies: HepG2 Attagene TRANS reporter, mRNA readout. The method, boiled down:
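HepG2 / transient MRTU transfection / 24 h compound exposure / RT-PCR + CE fluorescence of reporter mRNA / gain-of-signal vs DMSO.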

Records with an inconclusive call do not appear. Calls of active or inactive are those of the source. The calls were made as follows, unless noted: active = hit-call score of the fitted dose curve at least 0.9, where 1 is the maximum; inactive = score below 0.9.

Sequence of Glucocorticoid receptor (Homo sapiens) (P04150 whole entry, looked up, the tested form may be a part): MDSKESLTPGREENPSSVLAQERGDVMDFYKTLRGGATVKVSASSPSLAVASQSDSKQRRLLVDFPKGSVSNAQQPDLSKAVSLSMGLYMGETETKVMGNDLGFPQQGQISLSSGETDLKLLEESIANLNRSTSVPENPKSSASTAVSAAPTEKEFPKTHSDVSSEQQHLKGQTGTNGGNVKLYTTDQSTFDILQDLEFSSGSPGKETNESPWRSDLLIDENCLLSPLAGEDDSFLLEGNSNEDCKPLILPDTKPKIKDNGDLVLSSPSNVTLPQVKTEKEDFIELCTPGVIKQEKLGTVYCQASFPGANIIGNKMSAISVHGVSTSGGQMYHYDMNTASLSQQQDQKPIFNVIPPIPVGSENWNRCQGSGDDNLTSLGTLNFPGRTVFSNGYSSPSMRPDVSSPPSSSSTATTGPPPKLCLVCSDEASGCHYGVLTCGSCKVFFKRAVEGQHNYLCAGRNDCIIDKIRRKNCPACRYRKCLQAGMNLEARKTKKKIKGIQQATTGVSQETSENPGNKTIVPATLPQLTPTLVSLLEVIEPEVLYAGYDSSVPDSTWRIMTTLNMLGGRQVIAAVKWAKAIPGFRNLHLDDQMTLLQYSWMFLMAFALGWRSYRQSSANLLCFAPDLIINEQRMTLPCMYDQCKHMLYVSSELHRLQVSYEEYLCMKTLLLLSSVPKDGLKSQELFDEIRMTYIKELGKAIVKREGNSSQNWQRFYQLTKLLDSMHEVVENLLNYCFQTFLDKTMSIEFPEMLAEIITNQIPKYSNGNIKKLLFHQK
Sequence of Oxysterols receptor LXR-alpha (Homo sapiens) (Q13133 whole entry, looked up, the tested form may be a part): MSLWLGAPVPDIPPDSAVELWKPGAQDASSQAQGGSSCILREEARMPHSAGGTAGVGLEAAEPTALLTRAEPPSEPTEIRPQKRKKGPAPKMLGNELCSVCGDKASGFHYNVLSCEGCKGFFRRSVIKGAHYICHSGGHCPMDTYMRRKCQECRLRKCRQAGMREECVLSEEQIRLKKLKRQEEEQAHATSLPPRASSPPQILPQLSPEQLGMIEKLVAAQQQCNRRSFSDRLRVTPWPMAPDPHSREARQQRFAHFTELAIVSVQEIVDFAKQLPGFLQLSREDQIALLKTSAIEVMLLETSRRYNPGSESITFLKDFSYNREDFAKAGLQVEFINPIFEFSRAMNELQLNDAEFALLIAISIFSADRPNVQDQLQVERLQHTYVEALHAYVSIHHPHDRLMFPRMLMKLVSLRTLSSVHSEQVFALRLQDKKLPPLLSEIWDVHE
Sequence of Transcriptional activator Myb (Homo sapiens) (P10242 whole entry, looked up): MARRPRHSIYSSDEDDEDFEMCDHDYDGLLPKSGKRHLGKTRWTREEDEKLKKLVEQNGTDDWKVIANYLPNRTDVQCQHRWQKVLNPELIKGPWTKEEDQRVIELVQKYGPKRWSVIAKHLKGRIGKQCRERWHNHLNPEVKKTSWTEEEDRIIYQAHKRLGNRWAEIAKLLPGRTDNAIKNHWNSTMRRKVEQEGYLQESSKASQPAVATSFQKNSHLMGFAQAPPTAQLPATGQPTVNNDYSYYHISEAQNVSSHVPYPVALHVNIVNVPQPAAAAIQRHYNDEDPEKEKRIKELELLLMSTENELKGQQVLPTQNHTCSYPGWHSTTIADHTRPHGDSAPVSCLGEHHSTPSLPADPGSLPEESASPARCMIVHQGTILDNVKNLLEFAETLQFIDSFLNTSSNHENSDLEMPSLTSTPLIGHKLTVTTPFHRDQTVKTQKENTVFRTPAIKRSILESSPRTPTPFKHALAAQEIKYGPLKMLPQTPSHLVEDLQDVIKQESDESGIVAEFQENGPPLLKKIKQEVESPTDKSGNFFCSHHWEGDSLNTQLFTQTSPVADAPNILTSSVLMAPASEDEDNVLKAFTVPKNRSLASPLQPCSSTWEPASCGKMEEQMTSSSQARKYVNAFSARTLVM
Sequence of X-box-binding protein 1 (Homo sapiens) (P17861 whole entry, looked up, the tested form may be a part): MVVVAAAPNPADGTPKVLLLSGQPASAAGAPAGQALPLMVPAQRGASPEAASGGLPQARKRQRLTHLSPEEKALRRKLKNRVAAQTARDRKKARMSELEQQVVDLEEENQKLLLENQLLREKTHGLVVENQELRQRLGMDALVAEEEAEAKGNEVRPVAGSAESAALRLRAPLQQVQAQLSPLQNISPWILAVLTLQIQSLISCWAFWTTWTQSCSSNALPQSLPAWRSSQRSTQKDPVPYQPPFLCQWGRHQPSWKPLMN
Sequence of Oxysterols receptor LXR-beta (Homo sapiens) (P55055 whole entry, looked up, the tested form may be a part): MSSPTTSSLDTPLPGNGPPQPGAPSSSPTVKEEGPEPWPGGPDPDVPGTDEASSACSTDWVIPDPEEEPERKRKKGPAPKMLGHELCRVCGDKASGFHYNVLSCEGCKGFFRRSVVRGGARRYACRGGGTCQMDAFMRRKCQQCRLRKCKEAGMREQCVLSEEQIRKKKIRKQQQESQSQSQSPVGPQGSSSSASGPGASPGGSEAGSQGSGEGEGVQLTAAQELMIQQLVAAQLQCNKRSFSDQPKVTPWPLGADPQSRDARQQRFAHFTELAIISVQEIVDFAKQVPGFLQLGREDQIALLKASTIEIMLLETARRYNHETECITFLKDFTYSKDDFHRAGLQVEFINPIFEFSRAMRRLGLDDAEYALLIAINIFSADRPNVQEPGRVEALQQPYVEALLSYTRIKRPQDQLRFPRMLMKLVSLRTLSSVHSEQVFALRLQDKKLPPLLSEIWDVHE
Sequence of Myc proto-oncogene protein (Homo sapiens) (P01106 whole entry, looked up, the tested form may be a part): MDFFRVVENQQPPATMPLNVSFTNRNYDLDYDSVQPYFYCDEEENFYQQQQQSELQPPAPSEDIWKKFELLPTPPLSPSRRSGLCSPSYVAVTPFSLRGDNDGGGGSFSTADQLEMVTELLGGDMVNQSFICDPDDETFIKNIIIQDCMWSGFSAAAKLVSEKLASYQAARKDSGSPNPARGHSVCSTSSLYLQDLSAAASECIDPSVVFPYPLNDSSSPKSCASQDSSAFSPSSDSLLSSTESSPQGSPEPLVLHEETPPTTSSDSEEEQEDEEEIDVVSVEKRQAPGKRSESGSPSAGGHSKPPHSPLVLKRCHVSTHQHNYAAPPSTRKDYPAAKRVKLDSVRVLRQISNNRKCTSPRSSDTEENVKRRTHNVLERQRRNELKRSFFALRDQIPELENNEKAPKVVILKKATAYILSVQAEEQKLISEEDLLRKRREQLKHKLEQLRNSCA
Sequence of Nuclear respiratory factor 1 (Homo sapiens) (Q16656 whole entry, looked up): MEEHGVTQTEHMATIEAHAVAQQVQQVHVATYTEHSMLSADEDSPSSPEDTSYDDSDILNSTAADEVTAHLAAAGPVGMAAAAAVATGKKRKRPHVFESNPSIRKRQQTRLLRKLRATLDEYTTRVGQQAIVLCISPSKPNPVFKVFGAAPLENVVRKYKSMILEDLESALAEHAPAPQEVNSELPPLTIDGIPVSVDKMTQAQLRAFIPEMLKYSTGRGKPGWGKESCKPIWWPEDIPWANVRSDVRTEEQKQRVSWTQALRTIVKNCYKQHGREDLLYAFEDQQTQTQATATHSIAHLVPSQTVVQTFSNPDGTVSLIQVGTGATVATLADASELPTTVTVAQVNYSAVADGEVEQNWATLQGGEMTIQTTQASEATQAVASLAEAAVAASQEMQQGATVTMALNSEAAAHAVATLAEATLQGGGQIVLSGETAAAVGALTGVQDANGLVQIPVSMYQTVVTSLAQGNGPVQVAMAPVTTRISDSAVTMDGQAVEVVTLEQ
Sequence of Estrogen-related receptor gamma (Homo sapiens) (P62508 whole entry, looked up, the tested form may be a part): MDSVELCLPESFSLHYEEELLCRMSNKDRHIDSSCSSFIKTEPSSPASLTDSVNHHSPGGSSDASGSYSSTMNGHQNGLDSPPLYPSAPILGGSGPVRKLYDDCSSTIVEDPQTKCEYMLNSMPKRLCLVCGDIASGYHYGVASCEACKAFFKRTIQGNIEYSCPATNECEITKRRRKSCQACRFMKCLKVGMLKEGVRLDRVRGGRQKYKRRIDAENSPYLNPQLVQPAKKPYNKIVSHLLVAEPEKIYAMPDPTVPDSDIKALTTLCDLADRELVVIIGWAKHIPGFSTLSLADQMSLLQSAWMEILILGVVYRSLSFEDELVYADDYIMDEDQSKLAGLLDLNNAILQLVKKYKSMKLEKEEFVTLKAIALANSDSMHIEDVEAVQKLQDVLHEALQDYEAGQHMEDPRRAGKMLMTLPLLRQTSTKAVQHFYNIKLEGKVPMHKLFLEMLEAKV
Sequence of Bile acid receptor (Homo sapiens) (Q96RI1 whole entry, looked up, the tested form may be a part): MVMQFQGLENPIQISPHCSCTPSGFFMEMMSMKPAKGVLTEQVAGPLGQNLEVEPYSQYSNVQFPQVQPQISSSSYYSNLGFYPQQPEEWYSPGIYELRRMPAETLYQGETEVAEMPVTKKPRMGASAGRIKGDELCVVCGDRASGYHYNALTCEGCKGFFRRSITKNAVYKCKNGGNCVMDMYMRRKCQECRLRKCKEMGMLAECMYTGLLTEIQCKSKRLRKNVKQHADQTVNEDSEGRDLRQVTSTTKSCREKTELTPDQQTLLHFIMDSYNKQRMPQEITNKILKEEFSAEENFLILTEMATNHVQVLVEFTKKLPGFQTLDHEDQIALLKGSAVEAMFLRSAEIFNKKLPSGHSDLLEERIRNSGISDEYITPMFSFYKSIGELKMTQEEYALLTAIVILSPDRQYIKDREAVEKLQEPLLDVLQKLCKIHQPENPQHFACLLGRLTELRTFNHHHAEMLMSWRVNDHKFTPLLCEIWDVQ
Sequence of Steroid hormone receptor ERR1 (Homo sapiens) (P11474 whole entry, looked up, the tested form may be a part): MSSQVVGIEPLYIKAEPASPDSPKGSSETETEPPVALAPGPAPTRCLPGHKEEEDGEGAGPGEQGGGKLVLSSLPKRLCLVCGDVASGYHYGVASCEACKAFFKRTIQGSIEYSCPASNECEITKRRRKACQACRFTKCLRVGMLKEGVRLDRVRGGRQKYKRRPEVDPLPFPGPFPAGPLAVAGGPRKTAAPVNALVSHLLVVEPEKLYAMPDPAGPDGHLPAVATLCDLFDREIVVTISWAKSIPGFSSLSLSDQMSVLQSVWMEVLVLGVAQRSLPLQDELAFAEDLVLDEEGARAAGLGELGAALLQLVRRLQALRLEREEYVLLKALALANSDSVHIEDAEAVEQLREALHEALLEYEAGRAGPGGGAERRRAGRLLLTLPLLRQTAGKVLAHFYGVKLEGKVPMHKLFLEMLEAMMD

In general, AC50 refers to the concentration at which the activity in the assay is half-maximal. `O=C(CCCCCCCCc1cccnc1)N1CCC(C=C(c2ccccc2)c2ccccc2)CC1`: the molecule was called inactive in [1], in [2], in experiment [4], in experiment [7], in [8] and in experiment [9]. The result in [11] and in experiment [12] was inactive. In addition, the AC50 in [3] is 1.85 µM (active); in experiment [5], 3.5 µM (active); in experiment [6], 100 µM (active); in [10], 60.2 µM (active).
As to `CCC(C)(C)C(=O)O[C@H]1C[C@@H](C)C=C2C=C[C@H](C)[C@H](CC[C@@H]3C[C@@H](O)CC(=O)O3)[C@H]21`, the result in experiment [1], in experiment [2], in experiment [3], in [5], in [13] and in experiment [14] was inactive. Further, the molecule was called inactive in [6], in [7], in [11] and in experiment [12].
For the molecule `CC(C)CCO`, the call in [1], in experiment [2], in [3], in [5], in [13] and in experiment [14] was inactive. For the same molecule, the molecule was classed as inactive in [15], in experiment [8], in [9], in experiment [10], in [11] and in experiment [12]. Besides, in experiment [16], the molecule was classed as inactive.
On to `COc1ccc(-n2nc(C(F)F)cc2-c2ccc(S(C)=O)cc2)cc1` (stereo not drawn), for which the result in experiment [1], in experiment [2], in experiment [3], in experiment [5], in experiment [13] and in experiment [6] was inactive. Further, the molecule was called inactive in experiment [7], in experiment [15], in experiment [9], in [10], in experiment [11] and in experiment [12]. For the same molecule, the call in [16] was inactive.
As to `COc1ccc2sc(C(=O)Nc3nnn[nH]3)c(OC(C)C)c2c1`, the figures for the AC50 in experiment [1], in [3] and in experiment [5] were 130 µM (active), 157 µM (active) and 156 µM (active), respectively. Also, the molecule was classed as inactive in experiment [2], in experiment [14], in experiment [17], in experiment [6], in experiment [18] and in experiment [8]. Moreover, the result in experiment [9], in experiment [10], in [11], in experiment [12] and in experiment [16] was inactive.
Consider `O=C1OC(=O)C2C3C=CC(C3)C12` (stereo not drawn), for which the outcome in [1], in [2], in experiment [3], in [5], in [13] and in [7] was inactive. Besides, the result in experiment [9], in [11], in [12] and in experiment [16] was inactive.
As for `C1N2CN3CN1CN(C2)C3`, the molecule was classed as inactive in experiment [1], in experiment [2], in experiment [3], in [5], in [13] and in experiment [14]. For the same molecule, the call in [7], in experiment [15], in [8], in [19], in experiment [10] and in experiment [11] was inactive. In addition, the outcome in experiment [12] was inactive.
On to `COCCOCCOCCOC`, for which the molecule was called inactive in [1], in experiment [2], in experiment [3], in [5], in experiment [13] and in [14]. For the same molecule, the call in experiment [6], in experiment [7], in [8], in [9], in experiment [10] and in [11] was inactive. For the same molecule, the result in experiment [12] and in experiment [16] was inactive.
As for `CCn1nc(Cc2ccccc2)cc1C1CCN(C[C@H]2C[C@H](N(C)[C@@H](C(=O)O)C(C)C)C[C@@H]2c2cccc(F)c2)CC1`, the result in experiment [1], in experiment [2], in experiment [3], in experiment [5], in experiment [13] and in experiment [14] was inactive. Besides, the molecule was called inactive in [10], in experiment [11] and in experiment [12].
